According to PubChem BioAssay AID493170 (National Center for Advancing Translational Sciences (NCATS), 2011):
Inconclusive results are not listed. Values without a mark were called inactive. Active and inactive are the calls of the source. Calls come from the whole dose curve; as a rule, active = well fitted inhibition curve with a large enough effect; inconclusive = small, poorly fitted or top-dose-only effect, or effect the other way; inactive = flat fitted curve, though single readings scatter.
% is set by controls: 0 for no effect and ±100 for the full control effect; potency is the fitted concentration of half-maximal effect.
Note: nearly all actives have a fitted effect of over 50% in size.

Each compound was assayed against Ubiquitin carboxyl-terminal hydrolase 2 (Homo sapiens) (UniProt O75604) (assay: Ub-rhodamine 110 based assay for inhibitors Ubiquitin-specific Protease USP2a). Settings: USP2a Ub-rhodamine110 cleavage, fluorescence; series mostly up to 38.3 µM; activity change, negative = inhibition: at the top concentration.
Chain of Ubiquitin carboxyl-terminal hydrolase 2 (Homo sapiens) (O75604 whole entry, looked up): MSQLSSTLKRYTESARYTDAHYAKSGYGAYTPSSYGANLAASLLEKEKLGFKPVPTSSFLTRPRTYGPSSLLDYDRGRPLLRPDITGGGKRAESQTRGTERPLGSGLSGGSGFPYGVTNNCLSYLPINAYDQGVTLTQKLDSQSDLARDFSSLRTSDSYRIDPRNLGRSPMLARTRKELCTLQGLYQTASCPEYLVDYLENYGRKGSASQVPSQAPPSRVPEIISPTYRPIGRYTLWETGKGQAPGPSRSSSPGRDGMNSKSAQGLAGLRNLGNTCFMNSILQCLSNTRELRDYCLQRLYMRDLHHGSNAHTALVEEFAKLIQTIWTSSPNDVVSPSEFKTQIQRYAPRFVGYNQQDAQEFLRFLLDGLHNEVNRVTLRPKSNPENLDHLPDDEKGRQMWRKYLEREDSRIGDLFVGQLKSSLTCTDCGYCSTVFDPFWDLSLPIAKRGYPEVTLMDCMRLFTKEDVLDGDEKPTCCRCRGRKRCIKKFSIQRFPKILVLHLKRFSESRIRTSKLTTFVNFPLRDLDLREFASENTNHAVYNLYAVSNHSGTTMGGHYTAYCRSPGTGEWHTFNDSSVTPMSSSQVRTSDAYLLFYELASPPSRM
Outline: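 5 nM USP2a preincubated with compounds for 30 min at RT in 20 mM Tris-HCl pH 8.0, 2 mM CaCl2, 2 mM beta-mercaptoethanol, 0.05% CHAPS. Cleavage of 150 nM Ub-rhodamine 110 read kinetically (Ex 485/Em 531) for 7 min.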
`COC(=O)CCC(=O)Nc1sc2c(c1C#N)CCCC2` was tested, and the “activity change, negative = inhibition” value was -9.38%.
`Cc1ccc(Nc2cc(C)nc(NCc3ccccc3)n2)cc1` was tested, and the “activity change, negative = inhibition” value was -3.78%.
`COc1cc2cc(CN(CCN3CCCC3)C(=O)Nc3ccc(F)cc3)c(=O)[nH]c2cc1OC` was tested, and the “activity change, negative = inhibition” value was -12.5%.
`CCCn1c(N2CCN(Cc3cccc(C)c3)CC2)nc2c1c(=O)[nH]c(=O)n2C` was tested, and the “activity change, negative = inhibition” value was -2%.
For `CN(C)CCOCCP(=O)(c1ccccc1)c1ccccc1`, the “activity change, negative = inhibition” value was -0.767%.
With `Cc1ccc2nc(NCCCNC(=O)c3cnccn3)c(C#N)cc2c1` the “activity change, negative = inhibition” value was -11.9%.
For `O=C(CSc1ccc2nnc(-c3cccc(F)c3)n2n1)N1CCCc2ccccc21`, the “activity change, negative = inhibition” value was -0.537%.
In the case of `CCOc1cc(/C=C2\C(=O)N(c3nc(-c4ccc(Br)cc4)cs3)N=C2c2ccccc2)ccc1O`, the Potency is reported as 3.16 µM (active).
`CCC(CO)Nc1nc(CN2CCCCC2)nc2scc(-c3ccccc3)c12` (centres undefined) was tested, and the “activity change, negative = inhibition” value was -3.55%.
In the case of `CCCCC1NC(C(=O)O)CS1` (centres undefined), the “activity change, negative = inhibition” value is reported as -4.19%.
With `COc1ccc(C(=O)OCC(=O)c2c[nH]c3ccccc23)c(OC)c1` the “activity change, negative = inhibition” value was -10.9%.
For `O=c1cc(CO)oc(CN2CCN(Cc3ccccc3)CC2)c1O`, the “activity change, negative = inhibition” value was -1.31%.
For `CC(=O)c1ccc(Nc2ncnc3c2oc2ccccc23)cc1`, the “activity change, negative = inhibition” value was -4.39%.
`CCCCCCCCCCCCCCCC[N+](C)(C)CCN(Cc1ccc(OC)cc1)c1ncccn1` was tested, and the Potency was 11.2 µM (active).
`O=C(CSc1nc2ccccc2[nH]1)Nc1ccc2c(c1)OCCO2` was tested, and the “activity change, negative = inhibition” value was -8.95%.
`Cc1ccc(C)c(S(=O)(=O)c2c(N)n(/N=C/c3ccco3)c3nc4ccccc4nc23)c1` was tested, and the “activity change, negative = inhibition” value was -23.7%.
With `Cc1ccc(C(=O)N(c2c(C)n(C)n(-c3ccccc3)c2=O)C(C)C)cc1` the “activity change, negative = inhibition” value was 12.9%.
`COCc1cc(C)nc(SCC[N+](C)(C)CC(=O)Nc2cccc(C(F)(F)F)c2)c1C#N` was tested, and the “activity change, negative = inhibition” value was -7.94%.
`O=C(Nc1ccncc1)c1ccc(S(=O)(=O)Nc2ccccc2)cc1` was tested, and the “activity change, negative = inhibition” value was -4.98%.
In the case of `COc1cc(C2C(C#N)=C(N)Oc3c2ccc2ccccc32)ccc1OCC(=O)Nc1cccc(C)c1` (centres undefined), the “activity change, negative = inhibition” value is reported as -14.7%.
With `COc1ccc(NC(=O)CSc2nnc(-c3ccccc3Cl)n2Cc2ccco2)c(OC)c1` the “activity change, negative = inhibition” value was -3.93%.
In the case of `COc1ccc(Cl)cc1S(=O)(=O)Nc1cccc(C(=O)O)c1`, the “activity change, negative = inhibition” value is reported as -1.12%.
For `COCCNCC(=O)N1CCCCCC1`, the “activity change, negative = inhibition” value was -3.07%.
In the case of `Cc1cc(-c2csc(NC(=O)c3ccc(=O)[nH]c3)n2)c(C)n1Cc1ccccc1`, the Potency is reported as 12.6 µM (active).
With `CCC1SC2=NC(C)=C(C(=O)OCCOC)C(c3ccc(C(=O)OC)cc3)N2C1=O` (centres undefined) the “activity change, negative = inhibition” value was -8.2%.
In the case of `O=C1c2ccccc2C(=O)N1CCC1=CCCCC1`, the “activity change, negative = inhibition” value is reported as -8.94%.
`O=C(O)CCn1c(C2CCCCC2)nc2ccccc21` was tested, and the “activity change, negative = inhibition” value was -1.41%.
In the case of `COc1ccc(C(=O)Nc2ccc(N3CCCC3)cc2)cc1OC`, the “activity change, negative = inhibition” value is reported as -7.74%.
With `N#Cc1cccc(C(=O)N(CCc2ccccc2)Cc2cccs2)c1` the “activity change, negative = inhibition” value was -2.85%.
With `COc1ccc(/C=C2\SC(=O)N(CCC(=O)Nc3ccc(S(=O)(=O)Nc4nccs4)cc3)C2=O)cc1` the Potency was 10 µM (active).
In the case of `O=C(c1ccccc1N(Cc1ccccc1)S(=O)(=O)c1ccccc1)N1CCOCC1`, the “activity change, negative = inhibition” value is reported as -4.89%.
`O=C(OCC1OC(n2ncc(=O)[nH]c2=O)C(OC(=O)c2ccccc2)C1OC(=O)c1ccccc1)c1ccccc1` (centres undefined) was tested, and the Potency was 4.47 µM (active).
In the case of `CC(C)n1c(/C=C/[C@H](O)C[C@H](O)CC(=O)O)c(-c2ccc(F)cc2)c2ccccc21`, the “activity change, negative = inhibition” value is reported as -10.4%.
In the case of `O=C(CSc1ccc(Br)c2cccc(Cl)c12)Nc1ccc(S(=O)(=O)Nc2nccs2)cc1`, the Potency is reported as 3.55 µM (active).
In the case of `COc1cc(OC)cc(-c2c(C#Cc3ccsc3)c3cc(-c4ccc(OC)c(OC)c4)ccc3n2C)c1`, the “activity change, negative = inhibition” value is reported as -6.88%.
For `Cc1ccc(-c2nc(N/N=C/c3ccncc3)c3ccccc3n2)cc1`, the Potency was 11.2 µM (active).
`Cc1ccc(-c2ccc(CCC(=O)O)n2NC(=O)c2cccs2)cc1` was tested, and the “activity change, negative = inhibition” value was -26.2%.
`Cc1ccc(C(=O)Nc2nnc(CC(=O)N/N=C/c3ccc(O)c(O)c3)s2)cc1` was tested, and the Potency was 4.47 µM (active).
With `C=CCn1c(O)c(C(CC)=NCCN2CCOCC2)c(=O)[nH]c1=O` the “activity change, negative = inhibition” value was -2.11%.
